The structures appear in SMILES notation. Compounds without any hit were thinned out: in the full panel of roughly 83,000, 20% have a hit.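 For each line, cells grew in 96-well plates with the test compound present at a single concentration for 48 hours.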 Values without a mark were called inactive. Calls of active or inactive are those of the source. The calls were made as follows: active = growth percent below 10; inactive = the rest.

Test systems include NCI-H23 lung; NCI-H226 lung; NCI-H322M lung; HOP-62 NSCLC; NCI-H460 lung; NCI-H522 lung; A549/ATCC NSCLC; 786-0 renal; DU-145 prostate; COLO 205 colon.
Test in all cases: NCI-60 one-dose screen, 48 h (100 = growth as untreated, 0 = no growth, -100 = all killed)
Holding throughout (conditions): 10 µM unless noted

Consider `CC(NC(=O)C(C)Oc1ccc(Cl)cc1Cl)C(=O)O` (stereo unspecified), for which the growth in the assay with NCI-H23 lung was 91.9%; with NCI-H226 lung, 92.9%; in the assay with NCI-H322M lung, 122%; in the assay with HOP-62 NSCLC, 94.5%; with NCI-H460 lung, 101%; in the assay with NCI-H522 lung it was 83.6%. For the same compound, the growth with A549/ATCC NSCLC is 116%; in the assay with 786-0 renal it was 97.6%; in the assay on DU-145 prostate, 108%.

On to `Cc1c(C(N)=O)sc2ncn(Cc3ccccc3)c(=O)c12`, for which the growth with NCI-H23 lung is 101%; in the assay on NCI-H226 lung, 96.8%; in the assay with NCI-H322M lung, 79%; in the assay with HOP-62 NSCLC, 95.4%; with NCI-H460 lung, 108%; with NCI-H522 lung, 103%. For the same compound, the values for the growth in the assay with A549/ATCC NSCLC, in the assay on 786-0 renal and with DU-145 prostate were 85.7%, 96.1% and 113%, respectively.

On to `C=C(C)[C@@H]1C/C=C(/C=O)CC[C@@H]2O[C@@]2(C)CC/C=C(\C)CC1`, for which the growth in the assay on NCI-H23 lung was 116%; with NCI-H226 lung, 98.9%; with NCI-H322M lung it was 91%; in the assay on HOP-62 NSCLC it was 110%; in the assay on NCI-H460 lung it was 98.7%; in the assay on NCI-H522 lung, 186%. Also, the growth was 104% in the assay with A549/ATCC NSCLC, 106% in the assay on 786-0 renal and 112% with DU-145 prostate.

On to `CSc1nc2c(c(=O)n1C)C(c1ccccc1)C1=C(N2)/C(=C/c2ccccc2)CCC1` (stereo unspecified), for which the growth with NCI-H23 lung is 54.8%; in the assay with NCI-H226 lung, 74.1%; in the assay on NCI-H322M lung it was 86%; in the assay with HOP-62 NSCLC, 94.3%; in the assay on NCI-H460 lung, 54.3%; in the assay with NCI-H522 lung, 24.5%. In addition, the results for the growth in the assay on A549/ATCC NSCLC, in the assay on 786-0 renal and in the assay on DU-145 prostate were 86.2%, 54.6% and 72.2%, respectively.

Consider `C=C(C)[C@H]1CC/C(C)=C/CC[C@]2(C)O[C@H]2CC/C(COC(C)=O)=C\C1=O`, for which the growth in the assay with NCI-H23 lung was 103%; with NCI-H226 lung it was 130%; with NCI-H322M lung, 87.3%; in the assay on HOP-62 NSCLC it was 102%; with NCI-H460 lung, 116%; in the assay on NCI-H522 lung, 109%. Further, the growth in the assay on A549/ATCC NSCLC was 37.7%; in the assay with 786-0 renal, 92.1%; with DU-145 prostate, 140%.

With `O=c1[nH]c(Cl)nc2c1cnn2-c1ccccc1`, the growth with NCI-H23 lung is 81.3%; in the assay on NCI-H226 lung, 92.5%; in the assay with NCI-H322M lung it was 112%; in the assay on HOP-62 NSCLC it was 91.3%; in the assay with NCI-H460 lung, 95.3%; in the assay on NCI-H522 lung it was 97.1%. For the same compound, the growth in the assay with A549/ATCC NSCLC is 113%; in the assay with COLO 205 colon, 107%; with DU-145 prostate, 104%.

On to `O=C(Nc1cccc(-n2cc(-c3ccncc3)c(-c3ccc(O)c(Cl)c3)n2)c1)Nc1ccc(Cl)c(C(F)(F)F)c1`, for which the growth in the assay with NCI-H23 lung is 1.11% (active); with NCI-H226 lung it was 20.2%; with NCI-H322M lung it was -17.7% (active); in the assay with HOP-62 NSCLC, 4.91% (active); in the assay on NCI-H460 lung it was 3.16% (active); in the assay on NCI-H522 lung, -7.92% (active). In addition, the growth is -14.8% (active) with A549/ATCC NSCLC, -6.01% (active) in the assay on 786-0 renal and 4.68% (active) in the assay with DU-145 prostate.

In the case of `Cn1c(N)c(N=O)c(=O)[nH]c1=O`, the growth is 104% with NCI-H23 lung; 106% with NCI-H226 lung; 112% in the assay on NCI-H322M lung; 103% in the assay on HOP-62 NSCLC; 107% with NCI-H460 lung; 91.8% in the assay on NCI-H522 lung. The results for the growth in the assay with A549/ATCC NSCLC, in the assay on 786-0 renal and with DU-145 prostate were 97.9%, 101% and 112%, respectively.

Regarding `Clc1ccc2c(Nc3ccc4oc(NCCN5CCCC5)nc4c3)ccnc2c1`, the growth with NCI-H23 lung is 88.7%; in the assay on NCI-H226 lung it was 101%; in the assay on NCI-H322M lung it was 90.1%; in the assay with HOP-62 NSCLC, 109%; in the assay with NCI-H460 lung, 96.4%; in the assay with NCI-H522 lung, 98.5%. In addition, the growth in the assay with A549/ATCC NSCLC was 92.9%; in the assay with COLO 205 colon, 84.4%; in the assay with DU-145 prostate, 71.1%.

For the compound `COc1ccc(C2=NNC(c3cc(Cc4ccc(O)c(C5CC(c6ccc(OC)cc6)=NN5)c4)ccc3O)C2)cc1` (stereo unspecified), the growth in the assay on NCI-H23 lung is 35.9%; with NCI-H226 lung it was 82.6%; in the assay with NCI-H322M lung, 32.1%; in the assay on HOP-62 NSCLC, 60%; with NCI-H460 lung, 27.5%; in the assay with NCI-H522 lung, -7.59% (active). The results for the growth in the assay on A549/ATCC NSCLC, with 786-0 renal and in the assay with DU-145 prostate were 35.2%, 56.1% and 69.3%, respectively.

For the compound `CCN(CC)CCOc1ccccc1-n1c(C)ccc1-c1ccccc1`, the growth in the assay with NCI-H23 lung was 102%; in the assay with NCI-H226 lung, 92%; with NCI-H322M lung, 80.1%; in the assay on HOP-62 NSCLC, 106%; in the assay with NCI-H460 lung, 44.2%; with NCI-H522 lung, 101%. The figures for the growth in the assay on A549/ATCC NSCLC, with COLO 205 colon and in the assay with DU-145 prostate were 88.2%, 70.3% and 103%, respectively.

As for `COc1ccc(C(=O)COc2cccc(/C=C3\Oc4ccc5ccccc5c4C3=O)c2)cc1`, the growth is 10.3% in the assay with NCI-H23 lung; 71.7% in the assay on NCI-H226 lung; 106% in the assay with NCI-H322M lung; 89.8% with HOP-62 NSCLC; 100% in the assay with NCI-H460 lung; -0.888% (active) in the assay with NCI-H522 lung. Also, the growth with 786-0 renal is 100%; with COLO 205 colon, 77.3%.

Regarding `O=C(C=C=Nc1ccccc1)C(=O)N=C=Cc1ccccc1`, the growth in the assay with NCI-H23 lung was 63.3%; in the assay on NCI-H226 lung it was 67.7%; in the assay on NCI-H322M lung, 93.9%; in the assay on HOP-62 NSCLC, 90.5%; in the assay with NCI-H460 lung, 92.2%; in the assay with NCI-H522 lung it was -82.5% (active). For the same compound, the values for the growth with A549/ATCC NSCLC, with 786-0 renal and with DU-145 prostate were 79.8%, 79.3% and 40.2%, respectively.

The values above are taken from PubChem BioAssay (NCI).
